Bioassay records (PubChem BioAssay)
This is a sample that favours compounds with a hit; in the whole collection about 3.6% have one here.
mHTT-CaM PPI inh: mHTT-calmodulin interaction abrogation; AlphaScreen His-mHTT/GST-CaM binding, luminescence; inhibition, % at 15 µM; 190,000 tested, 3.6% active; AID 1671202;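 note: 0% = both proteins with DMSO and 100% = one protein alone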
Pf apPOL block: Pf-apPOL DNA polymerase inhibition; Recombinant Pf-apPOL, molecular beacon fluorescence, 1.5 h; 210,000 tested, 0.25% active; inhibition, % at 10 µM; AID 1794808
An asterisk follows results filed as active; ! = not confirmed by another sample. Cut-off read from the data, not from the text of the source: active = inhibition above about 50%; inactive = the rest.

For COCCNC(=O)c1nn(-c2ccccc2OC)c(=O)c2ccccc12 the results were mHTT-CaM PPI inh -6 and Pf apPOL block -1.
`CCn1ccc2c(cc(C(=O)Nc3ccc(C(C)C)cc3)n2C)c1=O` gave mHTT-CaM PPI inh 8 and Pf apPOL block -2.
For CC[C@H]1C(c2ccc(F)cc2)=NN(c2ccccc2)[C@@H]1CO the results were mHTT-CaM PPI inh -58 and Pf apPOL block -6.
For Cn1c(Cc2ccccc2)nnc1Sc1ccc(C(F)(F)F)cc1[N+](=O)[O-] the results were mHTT-CaM PPI inh 8 and Pf apPOL block -9.
`Nc1c(-c2ccccc2Cl)c2cc(Br)ccc2[nH]c1=O` gave mHTT-CaM PPI inh 79* and Pf apPOL block -8.
For N#C/C(=C\c1cccc(F)c1)c1nc2ccccc2[nH]1 the results were mHTT-CaM PPI inh 100* and Pf apPOL block -4.
Screening O=C(c1ccccn1)N1CCCC2(C1)Nc1ccccc1NC2=NC1CCCC1 (stereo not given) returned mHTT-CaM PPI inh 24 and Pf apPOL block 0.
Screening CCCNC(=O)c1csc(-c2ccccc2OC)n1 returned mHTT-CaM PPI inh -3 and Pf apPOL block -6.
N#Cc1c(N)nc2sc(C(=O)c3ccc(Cl)cc3)c(N)c2c1-c1ccc(O)cc1 was read as mHTT-CaM PPI inh 83* and Pf apPOL block 8.
Screening O=C(Nc1ccc(Br)cc1)c1ccc(F)c(S(=O)(=O)NC2CCCC2)c1 returned mHTT-CaM PPI inh 35 and Pf apPOL block -4.
For O=C(NCc1cccnc1)c1ccc2c(c1)NC(=O)C1CCCCN21 (stereo not given) the results were mHTT-CaM PPI inh -2 and Pf apPOL block 4.
COc1ccc(C2C(C#N)=C(N)Oc3n[nH]c(-c4cccs4)c32)c(OC)c1OC (stereo not given) was read as mHTT-CaM PPI inh 15 and Pf apPOL block 2.
Screening O=C(OCC12CC3CC(CC(C3)C1)C2)c1ccccc1 returned mHTT-CaM PPI inh -35 and Pf apPOL block -1.
CCN1c2cc(C)ccc2-n2cccc2C12CCN(C(=O)Nc1ccccc1Cl)CC2 was read as mHTT-CaM PPI inh 26 and Pf apPOL block 1.
Screening CCOc1ccc(-c2csc(=Nc3ccccc3)n2CCN2CCOCC2)cc1 returned mHTT-CaM PPI inh 22 and Pf apPOL block -3.
For CC1(C)C(C=C(Cl)Cl)C1C(=O)Nc1cccc(C(F)(F)F)c1 (stereo not given) the results were mHTT-CaM PPI inh 53* and Pf apPOL block -1.
Screening COCCN1C(=O)c2ccccc2C(C(=O)NCc2cccnc2)C1c1ccc(F)cc1 (stereo not given) returned mHTT-CaM PPI inh -3 and Pf apPOL block 2.
Screening O=C(Cc1c[nH]c2ccccc12)N(CC1CCCO1)C1(C(=O)NC2CCCCC2)CCCCC1 (stereo not given) returned mHTT-CaM PPI inh 87* and Pf apPOL block -1.
Oc1ccccc1CN1CCCC1 was read as mHTT-CaM PPI inh 1 and Pf apPOL block -1.
For Cc1ccc(S(=O)(=O)N(CC(=O)O)Cc2c(F)cccc2Cl)cc1 the results were mHTT-CaM PPI inh -3 and Pf apPOL block 4.
For CS(=O)(=O)c1ccc(Cc2nnc(NC(=O)CSc3ccc(Cl)cc3)o2)cc1 the results were mHTT-CaM PPI inh 56* and Pf apPOL block -25.
For Cc1noc(COC2CCCN(S(=O)(=O)c3ccc(F)cc3)C2)n1 (stereo not given) the results were mHTT-CaM PPI inh -18 and Pf apPOL block 2.
Screening N#C/C(=C\c1cc(Cl)ccc1O)c1nc2ccccc2[nH]1 returned mHTT-CaM PPI inh 8 and Pf apPOL block 4.
For CCCN1CCc2nc(Nc3ccccc3OC)ncc2C1 the results were mHTT-CaM PPI inh 1 and Pf apPOL block 96*.
Screening COc1ccc(OC)c(S(=O)(=O)N2CCC3(C2)C(=O)Nc2ccccc23)c1 (stereo not given) returned mHTT-CaM PPI inh 99* and Pf apPOL block -4.
COCCNC(=O)c1cc2c(=O)n(C)ccc2n1C was read as mHTT-CaM PPI inh -5 and Pf apPOL block -2.
`N#C/C(=C\c1c[nH]c2ccccc12)c1[nH]nc(N)c1C#N` gave mHTT-CaM PPI inh 54* and Pf apPOL block 1.
`O=c1oc2ccccc2cc1-c1csc(-c2cc3cc([N+](=O)[O-])ccc3oc2=O)n1` gave mHTT-CaM PPI inh 4 and Pf apPOL block -1.
Screening CC1(C)CC(=O)C2=C(C1)N(c1cccc(C(F)(F)F)c1)C(N)=C(C#N)C2c1ccsc1 (stereo not given) returned mHTT-CaM PPI inh 24 and Pf apPOL block -2.
For CC(C)CCNC(=O)N1CCC(N2CCN(Cc3ccccc3)C2=O)CC1 the results were mHTT-CaM PPI inh 2 and Pf apPOL block -7.
`O=C1/C(=C/c2ccsc2)CS/C1=C\c1ccsc1` gave mHTT-CaM PPI inh 63* and Pf apPOL block -6.
Screening CCC[C@H]1[C@@H](OC(=O)Oc2ccc([N+](=O)[O-])cc2)CC[C@@]23CCCN2C(=O)CCC[C@@H]13 returned mHTT-CaM PPI inh 58* and Pf apPOL block 0.
O=[N+]([O-])c1ccc(CSc2ccccn2)cc1 was read as Pf apPOL block 0.
For COc1ccccc1C(Nc1cc(C)ccn1)c1ccc2cccnc2c1O (stereo not given) the results were mHTT-CaM PPI inh 99* and Pf apPOL block -8.
For CCN(CC)c1ccc(Nc2nc(-c3ccccc3)cs2)cc1 the results were mHTT-CaM PPI inh 80* and Pf apPOL block 3.
Screening Cc1c(C(=O)NCc2ccccn2)oc2ccc(S(=O)(=O)N3CCCCC3)cc12 returned mHTT-CaM PPI inh 58* and Pf apPOL block -10.
`COc1ccc(NC(=O)c2c(NC(=O)c3cccnc3)sc3c2CCC3)cc1` gave mHTT-CaM PPI inh 0 and Pf apPOL block 2.
`Cc1ccc(S(=O)(=O)N2CCC(=O)N([C@H](COCc3ccc(C(F)(F)F)cc3)C(C)C)CC2)cc1` gave mHTT-CaM PPI inh 30 and Pf apPOL block -3.
For COc1ccc(OC)c(N2C(=O)CC(Sc3nc4ccccc4s3)C2=O)c1 (stereo not given) the results were mHTT-CaM PPI inh 51*! and Pf apPOL block -2.
`O=C(Nc1ccccc1F)c1cnc(-c2ccccc2)nc1-c1ccncc1` gave mHTT-CaM PPI inh -12 and Pf apPOL block -2.
For Cc1nc(CC(=O)Nc2ccc(Cl)cc2F)cs1 the results were mHTT-CaM PPI inh -1 and Pf apPOL block -2.
Screening COc1ccc(OC)c(Nc2ncc3c(n2)CCN(Cc2cccc(OC)c2OC)C3)c1 returned mHTT-CaM PPI inh 47 and Pf apPOL block -3.
Screening CCOC(=O)C1=C(C)c2ccccc2N(C(=O)OC)C1(C)C(=O)OCC (stereo not given) returned mHTT-CaM PPI inh 41 and Pf apPOL block 78*.
Screening CCOc1ccccc1NC(=O)N1CCC(c2cnn(-c3cccc(F)c3)c2)CC1 returned mHTT-CaM PPI inh -23 and Pf apPOL block -8.
For O=C1NC(=O)[C@H]2[C@@H]1[C@@H](C(=O)c1ccccc1)N1c3ccccc3C=C[C@H]21 the results were mHTT-CaM PPI inh 58*.
Screening COc1cc(CN2CCc3c([nH]c4ccccc34)C2)c([N+](=O)[O-])cc1OC returned mHTT-CaM PPI inh 66* and Pf apPOL block -3.
Screening Cc1c(Cl)c(C)c(C=O)c(O)c1Br returned mHTT-CaM PPI inh 79* and Pf apPOL block -3.
`COc1ccc(C2/C=C\CN(C(=O)c3ccccc3)CC(=O)N2Cc2ccc(F)cc2)cc1` (stereo not given) gave mHTT-CaM PPI inh 31 and Pf apPOL block -1.
`N#Cc1c(-c2cccs2)cc(-c2ccco2)[nH]c1=O` gave Pf apPOL block 72*.
